Compounds with a hit are over-represented: about 2.6% of the library has one in this group of screens.
TGFb inhibitor – inhibitors of TGF-b signaling | HepG2 CAGA-GFP TGF-b/SMAD3 reporter, GFP fluorescence, 18 h; TGF-beta stimulated, 500 pg/mL final | AID 588855 | hit rate 1.2% among 410,000 | Potency, µM (top dose mostly 46.1 µM), for the others: top-dose activity, negative = inhibition, actives largely listed as inhibitors; note: potency is the fitted concentration of half-maximal effect; % is set by controls: 0 for no effect and ±100 for the full control effect; nearly all actives have a fitted effect of over 65% in size
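GFP signal (ex488/em500-530) from TGF-beta-stimulated HEPG2 CAGA-GFP cells, 500 pg/mL final, 18 h at 37 degrees C in DMEM plus 1% FBS, normalized to unstimulated and DMSO-stimulated controls.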
uPA generation – blocks generation of uPA at the cell surface; cell surface uPA generation assay, qHTS; hit rate 0.31% among 330,000; Potency, µM (doses to about 38.3 µM), without a hit: at the highest dose activity change, negative = inhibition, hits mostly inhibitors; active = well fitted inhibition curve with a large enough effect; inconclusive = small, poorly fitted or top-dose-only effect; inactive = no such curve, though single readings can be large or run the other way; tested in mouse RAW 264.7 cells; note: potency is the fitted concentration of half-maximal effect; % is set by controls: 0 for no effect and ±100 for the full control effect; nearly all actives have a fitted effect of over 55% in size
Giardia killer – kills Giardia lamblia. Giardia lamblia trophozoite viability. hit rate 0.15% among 340,000. AID 540267. activity change, % at 7.66 µM, hits read low; in the data active = activity change below about -80%; inconclusive = between about -30% and that limit;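 note: parasites exposed to compound for two days anaerobically before the ATP read; % is set by controls: 0 for no effect and ±100 for the full control effect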
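Luminescent ATP signal served as the viability read-out, measured 15-30 min after adding ATP detection reagent to trophozoites that had been incubated with compounds for 48 hrs at 37 deg C anaerobically at 100 cells/well.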
ATXN2 expr inh – reduces ATXN2 reporter expression in HEK-293 cells. HEK-293 ATXN2-luciferase reporter, luminescence, 24 h. AID 1745845. Potency, µM (doses to about 57 µM), for the others: top-dose activity change, negative = inhibition, hits mostly inhibitors. hit rate 0.72% among 360,000; note: potency is the fitted concentration of half-maximal effect; % is set by controls: 0 for no effect and ±100 for the full control effect; nearly all actives have a fitted effect of over 55% in size
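ATXN2-luciferase reporter cells (luciferase flanked by upstream and downstream ATXN2 gene portions) were treated 24 h at 37 °C with compounds at up to 57 uM. SteadyGlo luminescence gave expression; GF-AFC fluorescence gave viability.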
HepG2 tox – HepG2 cytotoxicity, counter-screen for TGF-b inhibitors. HepG2 CAGA-GFP viability, ATP luminescence, 18 h. AID 588856. Potency, µM (doses to about 46.1 µM), for inactives: top-dose activity change, negative = cytotoxicity, hits mostly cytotoxic. hit rate 0.76% among 410,000; note: potency is the fitted concentration of half-maximal effect
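HepG2 CAGA-GFP cells (1000/well, DMEM with 1% FBS) received compound, then TGF-beta at 500 pg/mL final, and were incubated 18 hours at 37 degrees C. Viability was read by CellTiter-Glo luminescence. Media-only wells were set as complete cell-killing and DMSO as no toxicity.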
S2 tox – cell viability loss in ATXN counter-screen; S2 cells (HEK-293 line with an ATXN2-luciferase reporter) viability, CellTiter-Fluor protease fluorescence, 24 h; AID 651635; hit rate 0.49% among 400,000; Potency, µM (doses to about 56.7 µM), actives largely listed as cytotoxic; note: potency is the fitted concentration of half-maximal effect; nearly all actives have a fitted effect of over 40% in size
An asterisk follows results filed as active; i = inactive; ? = inconclusive; nt = not tested or not shown; ! = not confirmed by another sample; [ ] = remark or other dose. Unless noted, calls come from the whole dose curve; as a rule, active = well fitted curve in the direction sought with a large enough effect; inconclusive = small, poorly fitted or top-dose-only effect, or another doubt; inactive = no such curve, though single readings can be large; an effect the other way counts as inactive or inconclusive.

SMILES | TGFb inhibitor | uPA generation | Giardia killer | ATXN2 expr inh | HepG2 tox | S2 tox
COc1cc2c(ccc3cc(OC)c(OC)c(O)c32)cc1O | 6.9% | 10µM* | -5.1 | ? | -18.3% | ?
COC(=O)[C@@H]1C[C@]2(OC(=O)c3ccccc3)C=CC(=O)C[C@@H]2N1C(=O)OCc1ccccc1 | ? | 3.16µM* | 7.5 | 14.1µM* | -67.9% | nt
COc1ccc(-c2cnc(N)nc2-c2ccc(OCc3ccccc3)cc2O)cc1 | 12.6µM* | -11.2% | -3.5 | -7.0% | -29.4% | i
Cc1ccc(NC(=O)c2cccnc2)c([N+](=O)[O-])c1 | -6.1% | 3.55µM* | 23.6 | 10.8% | -0.3% | i
O=[N+]([O-])c1cc(C(F)(F)F)ccc1NCCCCNS(=O)(=O)c1ccc(Cl)cc1 | ? | 5.8% | -14.6 | ? | 10µM* | ?
CNc1nc(N/N=C/c2cc3c(cc2[N+](=O)[O-])OCO3)nc(Nc2ccccc2)n1 | ? | ? | -4.8 | nt | 15.8µM* | 28.2µM*
O=C1OC2(c3ccccc31)c1cc(I)c(O)c(I)c1Oc1c2cc(I)c(O)c1I | nt | nt | nt | -7.3% | nt | 35.5µM*
N#C/C(=C(/O)c1ccc(Br)s1)c1nc2ccccc2[nH]1 | 1.3% | 3.55µM* | -8.6 | -0.9% | -5.8% | i
Clc1cccc(CNc2ccn3nc(-c4ccc(OCCN5CCOCC5)cc4)cc3n2)c1 | 11.2µM* | nt | nt | ? | -48.4% | nt
COc1ccc2sc(-c3ccccc3OC)c(-c3ccc(OCCN(C)C)cc3)c2c1 | 15.8µM* | ? | -28.4 | ? | 15.8µM* | nt
CCOC(=O)C(O)c1ccccc1 (stereo not drawn) | nt | nt | nt | 6.7% | nt | i
CNc1ncnc2c1ncn2[C@@H]1O[C@H](CO)[C@@H](O)[C@H]1O | ? | -11.2% | -21.6 | 63.0% | 5.6% | i
Cc1ccccc1C1(CC(=O)N2CCCCC2c2cccnc2)CC(=O)N(C2CCCC2)C1=O (stereo not drawn) | nt | nt | nt | nt | nt | i
CC1=Nc2cc(C(=O)NCCN3CCOCC3)ccc2Sc2c(C)ccc(C)c21 | 15.8µM* | 14.5% | 19.4 | nt | -62.1% | i
O=C(CSc1c(Cl)cccc1Cl)N1CCC(c2nc3ccccc3s2)CC1 | -11.8% | -10.3% | -7.3 | -29.8% | -2.2% | i
O=C(O)[C@@H](c1ccc(OCc2ccc3ccccc3n2)cc1)C1CCCC1 | nt | nt | nt | 28.4% | nt | nt
O=C(Nc1cc(OC(=O)C(F)(F)F)c2nonc2c1OC(=O)C(F)(F)F)C(F)(F)F | ? | nt | -6.0 | nt | -77.9% | nt
Cc1nc(C)n(CC(=O)NCC2Cc3cc(-c4ccsc4)cc(Cl)c3O2)n1 (stereo not drawn) | nt | nt | nt | nt | nt | i
Cc1cc(Cl)ccc1-c1cc2nc(NCCCN(C)C)n(C)c(=O)c2s1 | ? | nt | nt | 31.6µM* | 14.1µM* | ?
CCN(CC)CCNC(=O)c1c(C)n(-c2ccccc2)c2cc(Br)c(OC)cc12 | ? | -9.9% | 10.7 | ? | 20µM* | ?
COc1ccc(-c2[nH]ncc2CN(C)CCN2CCOCC2)cc1F | 8.4% | -0.9% | 18.7 | -30.9% | -3.0% | ?
CCNC(=O)c1cc(NC(=O)COC)cc2nc(-c3ccncc3)n(C)c12 | nt | nt | nt | nt | nt | i
Cc1nc(NC(=O)CCl)sc1C(=O)N(C)C | -17.5% | 10µM* | 33.6 | nt | -29.6% | i
O=C1CC(c2cccc(O)c2)c2c(nc(SCc3ccccc3F)[nH]c2=O)N1 (stereo not drawn) | -19.1% | nt | nt | -0.6% | 7.08µM* | i
O=C1C=C(c2ccccc2)CC(c2cccs2)C1n1cnc([N+](=O)[O-])c1 (stereo not drawn) | 8.4% | 4.7% | -20.8 | -4.6% | 2.3% | i
SMILES | TGFb inhibitor | uPA generation | Giardia killer | ATXN2 expr inh | HepG2 tox | S2 tox
COCCNc1nc(NCC2CCCCC2)c2sc(-c3ccccc3)cc2n1 | ? | nt | nt | 35.5µM* | -102.2% | 17.8µM*
C=CCC[C@@H](Cc1ccc(F)cc1)C(=O)OC[C@@H]1CCCN1C(=O)[C@H](CC=C)CC(=O)N[C@H](CO)Cc1ccccc1 | 11.2µM* | ? | 8.8 | ? | -108.9% | nt
CCN(CC)CCn1c(NCc2ccc(OC)cc2)nc2ccccc21 | -4.3% | -3.6% | -10.1 | -13.4% | -34.3% | i
Cc1cccc(-c2nnc(SCCC(=O)N3CCOCC3)o2)c1 | 0.1% | 1.6% | 25.4 | -20.0% | 2.9% | i
COc1nc(N)nc(NC(=O)c2cccs2)c1N=O | ? | -5.2% | 4.4 | 2.4% | 12.6µM* | ?
CCCCN(CCCC)Cc1ccc(C(=O)NNC(=O)Nc2ccc(F)cc2)o1 | 0.0% | 5.5% | 6.2 | -7.0% | 17.8µM* | i
COc1cc(=O)n2c(c1C(=O)NC(C)c1ccco1)CCN(CC=C(C)C)CC2 (stereo not drawn) | nt | nt | nt | nt | nt | i
O=C(C[n+]1cccc(Br)c1)c1ccc2c(c1)CCCC2 | -10.3% | nt | nt | nt | -25.2% | nt
CCOC(=O)CCCCCC(=O)Nc1ccc2c(c1)CC(=O)N([C@H](C)CO)C[C@@H](C)[C@H](CN(C)Cc1ccc3c(c1)OCO3)O2 | -9.4% | 2.2% | -1.2 | 2.6% | -3.3% | i
CC(C)C[C@@H](CN1CCC[C@@H]1CN1C(=O)C(=O)NC[C@@H]1Cc1ccccc1)N1C[C@H](Cc2ccccc2)N(CC2CCCCC2)C(=O)C1=O | nt | nt | nt | ? | nt | 22.4µM*
CCn1cc([N+](=O)[O-])c(C(=O)N2N=C(c3cccc4ccccc34)CC2c2ccccc2O)n1 (stereo not drawn) | 12.6µM* | -6.4% | -25.6 | ? | -55.0% | ?
COc1ccc(-n2sc3ccccc3c2=O)cc1 | 20µM* | nt | nt | ? | 12.6µM* | nt
Cc1ccc(S(=O)(=O)N(CC(O)Cn2c3ccccc3c3ccccc32)c2cccc(C(=O)N(C)C)c2)cc1 (stereo not drawn) | ? | nt | nt | ? | -24.3% | ?
CCCCN1C2=NCCCN2c2ccccc21 | -14.8% | -17.0% | -17.4 | -19.3% | -1.6% | i
O=C1C=C(c2ccccc2)C[C@H](c2cccs2)[C@H]1n1nnc([N+](=O)[O-])n1 | -31.1% | -14.7% | -10.5 | ? | 1.6% | 28.2µM*
COc1ccc(C(=O)CC(Nc2ccc([N+](=O)[O-])cc2)c2ccc(OC)cc2)cc1 (stereo not drawn) | 2.7% | nt | -10.3 | 6.0% | -2.0% | i
COc1ccc(OCC(O)CN2CCCC2)cc1 (stereo not drawn) | 18.1% | -1.5% | 19.7 | nt | 12.6µM* | i
CCN(CC)CCNC(=O)c1cc(-c2ccc(Br)s2)nc2ccccc12 | ? | 2.2% | 2.5 | nt | -127.8% | nt
Cc1oc(-c2cccc(NC(=O)c3ccccn3)c2)nc1CNC(=O)c1cc(F)c(F)cc1F | nt | nt | nt | nt | nt | i
COc1ccc(C2(c3ccc(OC)cc3)NC(=O)N(CC(=O)N(C)C3CCC(C)CC3)C2=O)cc1 (stereo not drawn) | ? | -7.3% | -14.9 | 2.1% | 11.5% | ?
COc1cc(-c2nnc(SCCOc3ccc(Cl)cc3)o2)cc(OC)c1OC | 0.9% | nt | nt | 0.6% | 8.5% | i
CCOC(=O)c1c(C)[nH]c(C2=NNC(=Nc3ccccc3)SC2)c1C | 10µM* | ? | -8.4 | nt | -33.6% | ?
CN(CCNC(=O)c1c[nH]c2c1ccc1ccccc12)CCNC(=O)c1c[nH]c2c1ccc1ccccc12 | 12.6µM* | -6.9% | 12.4 | ? | -102.8% | 35.5µM*

From PubChem BioAssay
